The list is not random: actives were taken first. Their share in the collection is about 0.74%.
Vif-A3F inh: Vif-A3F binding inhibition | HeLa A3F-eYFP + Vif (tagged APOBEC3F with the HIV-1 protein that degrades it), YFP fluorescence increase | Potency, µM (titrated, usually from 46.1 µM), without a hit: top-dose activity, negative = active | actives 0.2% (n = 390,000) | AID 602313; note: potency is the fitted concentration of half-maximal effect; % of control where 0% means no effect; nearly all actives have a fitted effect of over 65% in size
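Fluorescence increase (Ex 488/Em 500-530) after overnight compound treatment at 37 deg C flags inhibition of Vif-driven A3F-eYFP loss in stable HeLa A3F-eYFP/Vif cells seeded overnight beforehand.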
Vif-A3G inh: inhibitors of Vif-APOBEC3G interaction; AID 602310; Q9HC16; actives 0.076% (n = 410,000); Potency, µM (top dose mostly 46.1 µM), inactives show at the top dose activity, negative = active, usual class: inhibitors; HeLa A3G-eYFP + Vif (tagged APOBEC3G with the HIV-1 protein that degrades it), YFP fluorescence, overnight; note: potency is the fitted concentration of half-maximal effect; % is set by controls: 0 for no effect and ±100 for the full control effect; nearly all actives have a fitted effect of over 60% in size
Target sequence (Q9HC16 whole entry, looked up): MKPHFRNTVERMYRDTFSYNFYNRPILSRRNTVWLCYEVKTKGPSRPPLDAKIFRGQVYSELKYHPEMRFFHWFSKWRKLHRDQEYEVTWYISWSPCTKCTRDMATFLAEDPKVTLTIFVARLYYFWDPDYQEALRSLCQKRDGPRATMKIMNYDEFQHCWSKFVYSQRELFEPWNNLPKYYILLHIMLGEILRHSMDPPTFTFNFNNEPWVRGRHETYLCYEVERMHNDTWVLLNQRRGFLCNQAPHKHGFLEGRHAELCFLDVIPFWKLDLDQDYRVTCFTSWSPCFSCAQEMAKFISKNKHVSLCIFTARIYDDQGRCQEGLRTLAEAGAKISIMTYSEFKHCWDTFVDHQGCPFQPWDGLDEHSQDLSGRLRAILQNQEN
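Read-out is eYFP fluorescence (Ex 488/Em 500-530) from Vif-expressing HeLa A3G-eYFP cells; more signal means A3G escaped Vif-mediated degradation. Cells plated overnight, compound pinned in, incubated overnight at 37 deg C.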
PINK1 expr mod: PINK1 expression modulation; PINK1 immunofluorescence, high-content cytometry, 24 h; Potency, µM (titrated, usually from 76.6 µM), for the others: at the top dose activation (PINK1 increase), most hits filed as activators; actives 0.2% (n = 410,000); AID 624263; active = well fitted activation curve with a large enough effect; inconclusive = small, poorly fitted or top-dose-only effect; cell line not stated here; note: potency is the fitted concentration of half-maximal effect; % of control where 0% means no effect; nearly all actives have a fitted effect of over 65% in size
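Compound titrations (5 concentrations, 24 h) on a stable cell line; DMSO and CCCP controls. Endpoint: fixed-cell PINK1 immunofluorescence with mitochondrial, cell and nuclear markers, scanned by microplate cytometer.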
Glioma ERSR ind: inducers of ER stress response in human glioma cells | U87-MG GRP78 promoter luciferase reporter, 16 h | Potency, µM, for inactives: top-dose activation, most hits filed as activators | actives 0.02% (n = 420,000) | AID 602332; note: potency is the fitted concentration of half-maximal effect; series mostly up to about 76 µM; % of control where 0% means no effect; nearly all actives have a fitted effect of over 35% in size
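Stably transfected U87-MG human glioma cells carrying a GRP78-based luminescent sensor were seeded at 1000 cells/well, pin-dosed with compounds and incubated 16 h. Luciferase reagent was then added, and end-point luminescence was read after 10 min at room temperature.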
Akt phos inh: Akt phosphorylation inhibition; Neuro2A IGF-stimulated pAkt S473 HTRF, 20 min; active compounds read low; actives 0.32% (n = 360,000); activity change, % for hits at 50 µM; AID 651550; in the data active = activity change below about -80%; inconclusive = mostly about -51% to -80%; note: % is set by controls: 0 for no effect and ±100 for the full control effect
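Neuro2A cells (4,500/well, DMEM with 0.5% FBS) were treated with compound at a single 50 µM final concentration, stimulated with 6 nM IGF for 20 min at 37 °C, and lysed. Phospho-Akt Ser473 was read by HTRF as 665/615 ratio ×10^4.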
LDHA inh: inhibitors of human lactate dehydrogenase A | AID 1347041 | activity change, % (values are at about 110 or 230 µM) | P00338 | actives 0.15% (n = 480,000) | purified LDHA, NADH/diaphorase-resazurin fluorescence; active compounds read low; in the data active = activity change below about -30%; inconclusive = mostly about -25% to -30%;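 note: plate controls were DMSO wells for no effect and wells without enzyme for full effect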
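LDH5 2 nM; NADH 0.06 mM, pyruvate 0.2 mM; 200 mM Tris pH 7.4, EDTA, Tween-20; 5 min RT. Detection: diaphorase 0.133 mg/mL + resazurin 37 µM, fluorescence ex540/em590 at 0 and 20 min; normalized to enzyme-free and DMSO wells.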
Starred values were filed as active, the others as inactive; ! = a repeat was not active; [ ] = another dose, or the depositor's remark. Unless noted, calls come from the whole dose curve; as a rule, active = well fitted curve in the direction sought with a large enough effect; inconclusive = small, poorly fitted or top-dose-only effect, or another doubt; inactive = no such curve, though single readings can be large; an effect the other way counts as inactive or inconclusive.

`COc1ccc(-n2c(SCC(=O)Nc3cccc(C#N)c3)nnc2-c2ccccc2OC)cc1` gave LDHA inh 4.6.
Cc1ccc2nc(NC(=O)CCn3c(=O)oc4ccccc43)sc2c1 was read as LDHA inh -2.2.
`CN1C(=O)/C(=C/c2coc3ccc(O)cc3c2=O)SC1=S` gave Vif-A3F inh -10.3%, Vif-A3G inh 1.0%, PINK1 expr mod inconclusive, Glioma ERSR ind -2.2%, Akt phos inh inactive and LDHA inh -4.3.
COc1ccc(/C=N/n2cnnc2SCCO)cc1OC was read as Vif-A3F inh 2.1%, Vif-A3G inh 3.2%, PINK1 expr mod -2.5%, Glioma ERSR ind 1.2%, Akt phos inh inactive and LDHA inh -6.0.
O=C(N/N=C/c1cccc([N+](=O)[O-])c1)c1c[nH]c2ccccc12 was read as Vif-A3F inh 7.4%, Vif-A3G inh 2.0%, PINK1 expr mod 2.4%, Glioma ERSR ind 4.5%, Akt phos inh inactive and LDHA inh -8.4.
`COc1cccc(C#Cc2c(C=O)n(C)c3ccccc23)c1` gave Vif-A3F inh -26.4%, Vif-A3G inh -16.2%, PINK1 expr mod 39.8µM*, Glioma ERSR ind -5.1%, Akt phos inh inactive and LDHA inh 0.4.
O=C(CNc1ccc(C(F)(F)F)cc1)Nc1cccc(S(=O)(=O)N2CCCC2)c1 was read as Vif-A3F inh -3.1%, Vif-A3G inh -1.2%, PINK1 expr mod 4.0%, Glioma ERSR ind -3.3%, Akt phos inh inactive and LDHA inh 0.5.
`Cn1nc(C(=O)NN2C(=O)NC(C)(c3ccccc3)C2=O)c2ccccc2c1=O` (stereo not drawn) gave LDHA inh 3.2.
COc1ccc(/C=C2\CC/C(=C\c3ccc(OC)cc3OC)C2=O)c(OC)c1 was read as Vif-A3F inh 8.91µM*, Vif-A3G inh -23.0%, PINK1 expr mod 10.0%, Glioma ERSR ind 6.4%, Akt phos inh inactive and LDHA inh -2.1.
COC(=O)c1c(-c2cccnc2)csc1NC(=O)c1ccc2c(c1)OCO2 was read as Vif-A3F inh 10µM*, Vif-A3G inh -20.2%, PINK1 expr mod inconclusive, Glioma ERSR ind 3.6%, Akt phos inh inactive and LDHA inh -4.9.
`N#C/C(=C\c1ccc(N2CCCCC2)o1)C(=O)Nc1cccc(Br)c1` gave Vif-A3F inh inactive, Vif-A3G inh -9.5%, PINK1 expr mod 6.31µM*, Glioma ERSR ind 4.7%, Akt phos inh inactive and LDHA inh -11.7.
COc1ccc(S(=O)(=O)Nc2nc3ccccc3nc2Nc2ccc(Br)c(C)c2)cc1 was read as LDHA inh -6.6.
`Cc1c(CC(=O)O)c(=O)oc2cc3occ(-c4ccc(F)cc4)c3cc12` gave Vif-A3F inh 6.7%, Vif-A3G inh 1.1%, PINK1 expr mod -2.4%, Glioma ERSR ind 1.3%, Akt phos inh inactive and LDHA inh -42.1*.
`CCOC(=O)c1cnn(-c2cc(C)c3ccccc3n2)c1N` gave Vif-A3F inh 0.1%, Vif-A3G inh -2.6%, PINK1 expr mod 0.9%, Glioma ERSR ind 1.9%, Akt phos inh -132.7%* and LDHA inh -2.5.
CCOc1ccc(N)cc1OCC was read as LDHA inh 3.8.
C[C@@H]1NC(=O)c2cc([N+](=O)[O-])cc(I)c2OCC[C@@H](C(N)=O)NC(=O)[C@H](CCCCN)NC1=O was read as Vif-A3F inh -5.5%, Vif-A3G inh -4.0%, PINK1 expr mod 2.6%, Glioma ERSR ind -0.6%, Akt phos inh inactive and LDHA inh 1.5.
For O=C(NC(=S)N1CCN(c2ccccn2)CC1)c1ccccc1 the results were Vif-A3F inh 22.4µM*, Vif-A3G inh 2.4%, PINK1 expr mod 3.0%, Glioma ERSR ind 0.4%, Akt phos inh inactive and LDHA inh -12.9.
